# Most compounds without a hit are left out; they make up all but 3.8% or so of the library.
# TGFb SMAD3 inh: blocks TGF-b signaling; HepG2 CAGA-GFP TGF-b/SMAD3 reporter, GFP fluorescence, 18 h; TGF-beta stimulated, 500 pg/mL final; Potency, µM (highest dose often 46.1 µM), inactives show at the highest dose activity, negative = inhibition, usual class: inhibitors; actives 1.2% (n = 410,000); further: on the % scale 0 is the no-effect control and ±100 the full control effect; nearly all actives have a fitted effect of over 65% in size
#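 Inhibition was scored as loss of TGF-beta-induced (500 pg/mL final, 18 hours, 37 degrees C) GFP in HEPG2 cells carrying a CAGA-GFP reporter, in DMEM with 1% FBS. Well GFP was summed per cell; Activity was normalised to unstimulated and stimulated DMSO wells, then concentration-response fitting.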
# HT1080 IDH1KD tx: HT-1080 IDH1 knockdown cell toxicity (counter line). HT-1080 IDH1 knockdown viability, ATP luminescence, 48 h. Potency, µM (highest dose often 46.1 µM), for the others: at the top dose activity, negative = toxicity, usual class: cytotoxic. actives 2% (n = 360,000);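 further: 0% = DMSO wells and -100% = cell-free medium wells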
#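 Assay cells: HT-1080 with IDH1 knockdown, 750 per well, RPMI/5% FBS. Exposure: 48 h at 37 °C following 2 h pre-incubation. Read: CellTiter-Glo luminescence; fitted concentration-response, curve class assigned.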
# HepG2 viability: kills HepG2 cells in TGF-b inhibitor counter-screen; HepG2 CAGA-GFP viability, ATP luminescence, 18 h; Potency, µM (top dose mostly 46.1 µM), for the others: at the top dose activity change, negative = cytotoxicity, actives largely listed as cytotoxic; actives 0.76% (n = 410,000); AID 588856
#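 CellTiter-Glo luminescence gave cytotoxicity after 18 hours at 37 degrees C. The cells were HepG2 CAGA-GFP in 1% FBS DMEM, stimulated with 500 pg/mL TGF-beta after compound addition. %Activity was normalised to no-cell wells (complete cell-killing) and DMSO (no toxicity), and curves were fitted and classified.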
# ATXN viability: reduces viability in counter-screen for ATXN expression inhibitors; S2 cells (HEK-293 line with an ATXN2-luciferase reporter) viability, CellTiter-Fluor protease fluorescence, 24 h; Potency, µM (doses to about 56.7 µM), most hits filed as cytotoxic; actives 0.49% (n = 400,000); further: nearly all actives have a fitted effect of over 40% in size
# ATXN2 expr inh: reduces ATXN2 reporter expression in HEK-293 cells; HEK-293 ATXN2-luciferase reporter, luminescence, 24 h; Potency, µM (top dose mostly 57 µM), without a hit: top-dose activity change, negative = inhibition, hits mostly inhibitors; actives 0.72% (n = 360,000); AID 1745845; further: on the % scale 0 is the no-effect control and ±100 the full control effect; nearly all actives have a fitted effect of over 55% in size
#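 qHTS (up to 57 uM final) was run with 24 h compound exposure of reporter cells at 37 °C. Each well was multiplexed: SteadyGlo luminescence measured ATXN2-luciferase expression after a fluorogenic Gly-Phe-AFC viability readout (25 uM final).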
# HT1080NT lethal: kills 2HG-producing HT-1080-NT fibrosarcoma cells; Potency, µM (series often up to 46.1 µM), for inactives: top-dose activity, negative = less viability, actives largely listed as cytotoxic; actives 1.6% (n = 360,000); HT-1080-NT fibrosarcoma viability, CellTiter-Glo ATP luminescence, 48 h;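 further: NT is the 2HG producing partner of a matched IDH1 knockdown line; 0% = DMSO-treated cells and -100% = media-only wells without cells; nearly all actives have a fitted effect of over 55% in size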
#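 750 cells/well, RPMI + 5% FBS; 2 h settle, compound pin-transfer, 48 h at 37 degrees C. CellTiter-Glo 10 min RT, luminescence. Normalized to DMSO and media-only wells.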
# Starred values were filed as active, the others as inactive; i = inactive; ? = inconclusive; nt = no result given. The call rests on the fitted dose curve; in most records, active means well fitted curve in the direction sought with a large enough effect; inconclusive means small, poorly fitted or top-dose-only effect, or another doubt; inactive means no such curve, though single readings can be large; an effect the other way counts as inactive or inconclusive. Potency means the concentration at half of the fitted maximal effect.
SMILES,TGFb SMAD3 inh,HT1080 IDH1KD tx,HepG2 viability,ATXN viability,ATXN2 expr inh,HT1080NT lethal
Oc1c(Br)cc(Br)cc1/C=N/Nc1ccc(Cl)nn1,-5%,-25%,-18%,?,2.8µM*,-7%
CC1CN(C(=O)/C=C/c2ccc([N+](=O)[O-])s2)CC(C)O1 (stereo not drawn),?,?,10µM*,i,-24%,?
CCC1CN(CC(=O)NCc2n[nH]c3c2CCCCC3)Cc2cc(OC)ccc2O1 (stereo not drawn),nt,nt,nt,i,nt,nt
Cc1ccccc1NC(=O)c1nc(S(C)(=O)=O)ncc1Cl,16µM*,15µM*,-119%,nt,nt,15µM*
CC1=C(C#N)C(C)(C)C(C#N)=C(C)N1,-1%,0%,1.1µM*,i,nt,-4%
Oc1cccc(Nc2c3ccccc3nc3ccccc23)c1,?,?,-43%,nt,nt,?
Cc1nc([N+](=O)[O-])c(Br)n1CC(=O)c1ccc(Cl)cc1,?,18µM*,-89%,?,?,?
CN1OC[C@@H]2CN(Cc3ccccc3)[C@H](c3cccc(N4CCOCC4)c3)C[C@@H]21,0%,5%,-16%,i,-10%,2%
COC(=O)c1ccccc1-c1ccc(/C=N/NC(=O)c2cc3ccccc3o2)o1,?,-2%,-8%,i,-7%,-2%
CC(C)CNC(=S)NNC(=O)c1csc2c1CCCC2,?,?,-31%,i,-20%,8.9µM*
CCOC(=O)Cc1csc(NC(=O)Nc2ccc(C)cc2)n1,-8%,-10%,-7%,i,11%,7.3µM*
CC(=O)n1cc(N(C(=O)CCl)c2ccccc2)c2ccccc21,7.1µM*,2.6µM*,7.1µM*,nt,?,2.6µM*
FC(F)(F)c1cnc(-c2cc3c(c(OCC4CCCO4)c2)OCCN(Cc2cccn2-c2nccs2)C3)c(Cl)c1 (stereo not drawn),nt,nt,nt,i,nt,nt
CCOC(=O)c1[nH]c2ccccc2c1NC(=O)c1ccc(OC(C)C)cc1,?,nt,-25%,i,7%,nt
Fc1ccc(/C=C/c2nccc3ccccc23)cc1,-9%,nt,-23%,nt,nt,nt
CC(=O)Oc1ccc(C(=O)Nc2ccccc2NC(=O)c2ccc(OC(C)=O)cc2)cc1,-1%,7%,-18%,?,nt,-3%
NS(=O)(=O)c1ccc(Nc2nc(-c3ccc(F)cc3)cs2)cc1,?,15µM*,14%,i,?,?
Cc1ccccc1C(=O)Nc1cccc(-c2nc3cccnc3s2)c1,2%,nt,-16%,nt,nt,nt
CCC1CN(CCC(=O)N2CCN(c3ncccn3)CC2)Cc2cc(OC)ccc2O1 (stereo not drawn),nt,nt,nt,i,nt,nt
COc1cccc2sc3cc(C#CC4(O)CCCCC4)ccc3c(=O)c12,7.1µM*,?,7.1µM*,?,?,?
COc1cccc(C(=O)Oc2c(CN3CCOCC3)cc(Cl)c3cccnc23)c1,?,12µM*,-55%,?,10µM*,?
OCC1(CCOc2ccccc2)CCN(Cc2cn[nH]c2-c2ccc(F)cc2)CC1,?,23µM*,-33%,i,-20%,?
Cc1nc2ccc(NS(=O)(=O)c3c(C)c(C)cc(C)c3C)cc2s1,-13%,23µM*,-7%,i,-28%,?
CCOC(=O)/C(=C/c1c(C)n(C)c2ccc([N+](=O)[O-])cc12)C(C)=O,16µM*,?,-53%,?,-29%,16µM*
Cc1ccc(SCc2[nH]nc3c2C(c2ccc(C)o2)C(C#N)=C(N)O3)cc1 (stereo not drawn),?,?,-69%,i,-17%,-17%
COc1cc(NC(=O)C(c2ccccc2)c2ccccc2)c(C(=O)O)cc1OC,25%,1%,25%,i,nt,0%

# Screening results as filed in PubChem.
